D1 potentiator = Potentiators of Human D1 Dopamine Receptor: qHTS; D(1A) dopamine receptor (Homo sapiens), P21728; HEK293 TREx D1 cells, calcium flux, dopamine EC20 potentiation; AID 504651, 2011; potentiation, % at 10 µM; actives 0.036% (n = 360,000); in the data active = potentiation above about 30%
Target sequence (P21728 whole entry, looked up): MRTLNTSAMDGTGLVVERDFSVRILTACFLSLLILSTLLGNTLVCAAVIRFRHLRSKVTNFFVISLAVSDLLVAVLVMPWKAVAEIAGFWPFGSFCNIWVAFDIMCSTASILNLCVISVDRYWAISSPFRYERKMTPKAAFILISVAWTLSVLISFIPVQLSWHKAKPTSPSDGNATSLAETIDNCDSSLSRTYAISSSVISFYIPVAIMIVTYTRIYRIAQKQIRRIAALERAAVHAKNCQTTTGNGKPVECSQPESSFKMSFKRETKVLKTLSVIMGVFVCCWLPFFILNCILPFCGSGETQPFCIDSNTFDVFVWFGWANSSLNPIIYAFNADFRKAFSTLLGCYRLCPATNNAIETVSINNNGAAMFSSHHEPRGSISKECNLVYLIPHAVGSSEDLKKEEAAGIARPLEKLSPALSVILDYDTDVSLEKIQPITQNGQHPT
D1 antagonist = Antagonist of Human D 1 Dopamine Receptor: qHTS. D(1A) dopamine receptor (Homo sapiens), P21728. activity change, negative = inhibition, % at 10 µM. actives 3.2% (n = 360,000). HEK293 TREx D1 cells, calcium flux, dopamine EC80; stronger effect = lower value; in the data active = activity change below about -30%
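After overnight tetracycline induction at 30 C, force-coupled D1 HEK293 cells took up a no-wash calcium dye at room temperature. Compounds were added and monitored 180 s, and the response to EC80 dopamine was then recorded.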
TRPV1 PAM = HTS Assay for Compounds that Act as Potentiators of the Vanilloid Receptor 1. potentiation, % at 8.33 µM. actives 0.02% (n = 320,000). TRPV1-expressing cells, Fluo-8 calcium influx, capsaicin EC20 potentiation. Transient receptor potential cation channel subfamily V member 1 (Homo sapiens), Q8NER1; in the data active = potentiation above about 80%; inconclusive = between about 30% and that limit
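TRPV1-expressing cells were cultured overnight at 35.5C and loaded with Fluo-8 calcium dye for 40 to 90 min at room temperature. After a 10 s baseline, compound was added and calcium influx was read kinetically for 3 min (ex 480/em 520 nm).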
D1 agonist = Allosteric Agonists of the Human D1 Dopamine Receptor: qHTS; actives 1% (n = 360,000); HEK293 T-REx D1 cells, calcium flux, agonist mode; activation, % at 2 µM; D(1A) dopamine receptor (Homo sapiens), P21728; in the data active = activation above about 30%
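Inducible HEK293 T-REx D1 cells, force-coupled to calcium signalling, were plated at 4000 cells/well with tetracycline and held overnight at 30 C. After no-wash calcium dye loading, compound-evoked calcium rise over 180 s flagged agonists.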
TRPV1 ag = HTS Assay for Compounds that Act as Agonists of the Vanilloid Receptor 1. Transient receptor potential cation channel subfamily V member 1 (Homo sapiens), Q8NER1. AID 540275, 2011. activation, % at 8.33 µM. actives 0.19% (n = 320,000). TRPV1-expressing cells, Fluo-8 calcium influx, agonist mode; in the data active = activation above about 80%; inconclusive = between about 30% and that limit
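Fluo-8 calcium influx in TRPV1-expressing cells, kinetic read (ex 480/em 520 nm). Compound added and read 3 min for agonist activity, followed by capsaicin at EC20 final and 2 min further read for enhancement.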
Large screens that a line does not name were inactive; ! = not active in a repeat. Rows were chosen to be rich in hits. Some 4.2% of all compounds tested hit in one or more screens of this group.

COc1ccc2c(CNCc3ccccc3OC)c(C(=O)O)n(Cc3ccc(F)cc3Cl)c2c1	none (no result: TRPV1 PAM, TRPV1 ag)
COc1ccc(-c2nc(Cn3c(SCc4ccc(C)cc4)nc4cccnc43)c(C)o2)cc1OC	none (no result: TRPV1 PAM, TRPV1 ag)
COc1ccc(C(=O)C(OC(=O)c2ccccc2Cl)c2ccccc2)cc1 (stereo not given)	D1 antagonist -33
Cn1c(N/N=C/c2cccs2)cc(=O)n(C)c1=O	none
CCN(CC)c1ccc(NC(=O)CN(C)S(=O)(=O)c2cccc3nsnc23)c(C)c1	none (no result: TRPV1 PAM, TRPV1 ag)
O=C(/C=C/c1cccc([N+](=O)[O-])c1)N1CCN(c2ccccc2F)CC1	D1 antagonist -58
COc1ccc(CC(=O)c2ccc(OC)c(OC)c2C)cc1OC	D1 antagonist -34
CCC(=O)c1ccccc1OCCCn1cncn1	D1 antagonist -31.3 (no result: TRPV1 PAM, TRPV1 ag)
N#C/C(=N\Nc1cccc(C(F)(F)F)c1)C(=O)c1ccsc1	D1 antagonist -32
CCCN1CCC(NCc2cn(C)nc2-c2ccc(Oc3ccccc3)cc2)CC1	D1 agonist 30
CC1CCc2sc(C(=O)NC3CCN(Cc4ccccc4)CC3)cc2C1 (stereo not given)	D1 agonist 37, TRPV1 ag inconclusive (no result: D1 potentiator)
Cc1ccc(N2C(=O)NC(NS(=O)(=O)c3ccc(Cl)cc3)(C(F)(F)F)C2=O)cc1C (stereo not given)	none (no result: TRPV1 PAM, TRPV1 ag)
CC1CCN(C(=O)CSc2nc3c([nH]c4ccccc43)c(=O)n2-c2ccccc2)CC1	none (no result: TRPV1 PAM, TRPV1 ag)
CNS(=O)(=O)c1cc(-c2nn3c(C)nnc3c3ccccc23)ccc1C	none (no result: TRPV1 PAM, TRPV1 ag)
Cc1ccc(N2CCn3c2nc2c3c(=O)n(Cc3cccc(Cl)c3)c(=O)n2C)cc1C	none (no result: TRPV1 PAM, TRPV1 ag)
CCCCn1cc(C(=O)c2cc(Br)ccc2O)cc(C#N)c1=O	D1 agonist 31
O=C(CCCc1cccs1)N1CCN(S(=O)(=O)c2ccccc2Br)CC1	D1 antagonist -31.1
CNC(=S)N1N=C(c2ccc(C)cc2)CC1c1ccc(N(C)C)cc1 (stereo not given)	D1 agonist 36
COc1ccc(NC(=O)CCC2CCCC2)cc1OC	TRPV1 ag inconclusive
CC(=O)N(CCC1(C(C)C)CCOC(C)(C)C1)C(C)c1cccs1 (stereo not given)	none
Cc1ccccc1CC1C(=O)Nc2ccc(Br)cc21 (stereo not given)	D1 potentiator 32, D1 agonist 48 (no result: TRPV1 PAM, TRPV1 ag)
COc1cccc(N2CCN(C(=O)Cn3ncc4c3-c3ccccc3OC4)CC2)c1	none (no result: TRPV1 PAM, TRPV1 ag)
CCOc1ccccc1CNC(=O)C1CCN(C(=O)N2CCOc3ccc(Cl)cc32)CC1	none (no result: TRPV1 PAM, TRPV1 ag)
COc1cc(NS(=O)(=O)c2cc(Br)cc3c2N(C(=O)C2CC2)CC3)cc(OC)c1	none (no result: TRPV1 PAM, TRPV1 ag)
CCOc1ccc(NC(=O)Cn2cc(C(=O)c3ccco3)c3ccccc32)cc1	none
CCN1CCN(Cc2cccc(Oc3ccc(Cl)cc3)c2)CC1	D1 antagonist -64
CCCCNC(=O)CCCn1c(=O)c2ccccc2n(Cc2ccccc2C)c1=O	none (no result: TRPV1 PAM, TRPV1 ag)
Cc1ccc(C)c(NC(=O)CSc2ccc(-c3ccco3)nn2)c1	none
CCOC(=O)c1c(C)[nH]c(CCC(=O)NCc2ccccc2Cl)c1C	none (no result: TRPV1 PAM, TRPV1 ag)
COc1ccc2sc(N(Cc3cccnc3)C(=O)c3ccc4c(c3)OCCO4)nc2c1	none (no result: TRPV1 PAM, TRPV1 ag)
O=C(NC1CCCCCC1)C(=O)NC1CCCC1	D1 antagonist -33
CSCCCNC(=S)N1CCN(c2ccc(C(C)=O)cc2)CC1	D1 antagonist -33, TRPV1 ag inconclusive
COc1cc(Nc2nn(-c3ccc(OC(F)(F)F)cc3)nc2C(C)=O)cc(OC)c1	none (no result: TRPV1 PAM, TRPV1 ag)
CN(C)S(=O)(=O)c1ccc(NC(=O)c2ccc3ncsc3c2)cc1	TRPV1 ag 80.1
C/C(=N\NC(=O)c1ccc(CSc2nncn2C)cc1)c1ccc(Cl)cc1	D1 antagonist -32
COc1ccc(C(=O)NC(=S)N2CCN(c3ccc([N+](=O)[O-])cc3)CC2)cc1	D1 antagonist -31
CC/C(C)=N/Nc1ccc(S(=O)(=O)N2CCCC2)cc1[N+](=O)[O-]	D1 antagonist -48
CN(Cc1ccccc1)CC1CCCN(CCc2ccccc2F)C1 (stereo not given)	none
COC(=O)c1cc2c(=O)c3ccccc3oc2nc1/C=C/N(C)C	D1 agonist 76.0, TRPV1 ag inconclusive
CN(C)c1ccc(N=Cc2nc(-c3ccccc3)oc2OC(=O)c2cccc(Cl)c2)cc1	D1 antagonist -32, TRPV1 ag 80
CCCc1ccc(S(=O)(=O)N2CCC(Oc3ccc(-n4cnnn4)cc3)CC2)cc1	none (no result: TRPV1 PAM, TRPV1 ag)
COC(=O)c1cc2sccc2n1CC(=O)Nc1cc(Cl)ccc1OC	none (no result: TRPV1 PAM, TRPV1 ag)
Cc1ccc(S(=O)(=O)Cc2ccc(C(=O)NCCc3ccccc3)o2)cc1	TRPV1 ag 81
Cc1noc(-c2ccc(N3CCCCC3)c([N+](=O)[O-])c2)n1	none (no result: TRPV1 PAM, TRPV1 ag)
O=C(NC1CCN(Cc2ccc3ccccc3c2)CC1)c1ccccc1	none
CCCCNC(=S)Nc1ccc(SC(F)F)cc1	D1 antagonist -42
O=C(NCCCc1ccccc1)c1ccccc1	D1 antagonist -41, TRPV1 ag inconclusive
CCNC(=O)COC(=O)c1ccc(S(=O)(=O)N2CCCCCC2)cc1	none
CC(Sc1nnc(-c2ccc(Cl)cc2Cl)n1Cc1ccccc1)C(=O)Nc1nccs1 (stereo not given)	D1 antagonist -46
COc1ccc(CNC(=O)Cn2nc(C(F)(F)F)c(Br)c2C)cc1	none
CC(=O)c1c(C)[nH]c(C(=O)Nc2ccccc2Cl)c1C	none
Cc1ccnc(NS(=O)(=O)c2ccc(N3C(=O)Nc4ccccc4N3O)cc2)c1	none
Fc1ccc(SCCc2ccncc2)cc1	D1 antagonist -34!
COc1ccc(N2C(=O)NC3CC2(C)Oc2ccccc23)cc1 (stereo not given)	D1 antagonist -39
COc1ccc(CN2CCC(CNS(=O)(=O)c3cccc(C(F)(F)F)c3)CC2)cc1	D1 agonist 35
COc1ccccc1CNS(=O)(=O)c1ccc2c(c1)NC(=O)CC(=O)N2	D1 antagonist -32.6 (no result: TRPV1 PAM, TRPV1 ag)
O=C(CC(c1cccs1)N1Cc2ccccc2C1=O)Nc1ccc(Cl)cc1 (stereo not given)	none (no result: TRPV1 PAM, TRPV1 ag)
